The list is not random: actives were taken first. Their share in the collection is about 2.7%.
ATXN viability – Viability Counterscreen for Primary qHTS for Inhibitors of ATXN expression | S2 cells (HEK-293 line with an ATXN2-luciferase reporter) viability, CellTiter-Fluor protease fluorescence, 24 h | Potency, µM (doses to about 56.7 µM), actives largely listed as cytotoxic | actives 0.49% (n = 400,000); also: nearly all actives have a fitted effect of over 40% in size
HepG2 viability – qHTS for Inhibitors of TGF-b: Cytotox Counterscreen | actives 0.76% (n = 410,000) | Potency, µM (highest dose often 46.1 µM), for inactives: at the top dose activity change, negative = cytotoxicity, actives largely listed as cytotoxic | HepG2 CAGA-GFP viability, ATP luminescence, 18 h
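CellTiter-Glo luminescence gave cytotoxicity after 18 hours at 37 degrees C. The cells were HepG2 CAGA-GFP in 1% FBS DMEM, stimulated with 500 pg/mL TGF-beta after compound addition. %Activity was normalised to no-cell wells (complete cell-killing) and DMSO (no toxicity), and curves were fitted and classified.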
TGFb inhibitor – qHTS for Inhibitors of TGF-b | Potency, µM (doses to about 46.1 µM), without a hit: at the highest dose activity, negative = inhibition, usual class: inhibitors | actives 1.2% (n = 410,000) | HepG2 CAGA-GFP TGF-b/SMAD3 reporter, GFP fluorescence, 18 h; TGF-beta stimulated, 500 pg/mL final | AID 588855, 2011; also: % is scaled to controls: 0 for no effect and ±100 for the full control effect; nearly all actives have a fitted effect of over 65% in size
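TGF-beta reporter screen: HEPG2 CAGA-GFP, 1% FBS, 500 pg/mL TGF-beta final, 18 h; per-cell GFP summed per well; curves fitted and categorized by class.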
ALOX12 inh – Primary qHTS assay for inhibitors of human arachidonate 12S-lipoxygenase (ALOX12): Round 2; AID 1671190, 2021; actives 1.1% (n = 580,000); purified 12hLO, xylenol orange hydroperoxide absorbance; Potency, µM (top dose mostly 108 µM), without a hit: at the top dose activity change, negative = inhibition, usual class: inhibitors; also: % is scaled to controls: 0 for no effect and ±100 for the full control effect
Target sequence (P18054 whole entry, looked up): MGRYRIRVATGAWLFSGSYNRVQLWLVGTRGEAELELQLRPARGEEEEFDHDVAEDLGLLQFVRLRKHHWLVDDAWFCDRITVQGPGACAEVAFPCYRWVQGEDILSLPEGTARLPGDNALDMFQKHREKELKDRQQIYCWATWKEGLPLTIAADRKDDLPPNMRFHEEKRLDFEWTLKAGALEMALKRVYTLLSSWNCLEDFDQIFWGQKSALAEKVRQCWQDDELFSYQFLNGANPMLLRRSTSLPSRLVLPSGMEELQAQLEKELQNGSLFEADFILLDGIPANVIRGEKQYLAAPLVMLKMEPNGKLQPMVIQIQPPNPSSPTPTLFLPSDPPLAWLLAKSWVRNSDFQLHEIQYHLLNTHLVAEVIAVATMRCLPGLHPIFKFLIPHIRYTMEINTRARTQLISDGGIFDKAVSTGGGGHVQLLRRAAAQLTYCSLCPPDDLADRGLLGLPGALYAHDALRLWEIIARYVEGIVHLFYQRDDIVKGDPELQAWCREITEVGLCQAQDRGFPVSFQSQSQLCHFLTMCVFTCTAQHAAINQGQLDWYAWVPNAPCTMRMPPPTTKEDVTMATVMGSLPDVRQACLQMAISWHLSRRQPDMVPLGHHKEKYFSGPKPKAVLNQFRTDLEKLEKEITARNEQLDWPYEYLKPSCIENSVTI
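Purified human 12hLO at 150 nM in 25 mM Hepes, 0.01% Triton X-100, pH 7.0, preincubated 15 min at room temperature with compound. Reaction started with 40 uM arachidonic acid, 30 min at room temperature. Hydroperoxide measured by Fe-xylenol orange, 573/405 nm absorbance ratio.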
ATXN2 expr inh – Primary qHTS for Inhibitors of ATXN expression | Potency, µM (doses to about 57 µM), for inactives: at the highest dose activity change, negative = inhibition, actives largely listed as inhibitors | HEK-293 ATXN2-luciferase reporter, luminescence, 24 h | actives 0.72% (n = 360,000); also: % is scaled to controls: 0 for no effect and ±100 for the full control effect; nearly all actives have a fitted effect of over 55% in size
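qHTS (up to 57 uM final) was run with 24 h compound exposure of reporter cells at 37 °C. Each well was multiplexed: SteadyGlo luminescence measured ATXN2-luciferase expression after a fluorogenic Gly-Phe-AFC viability readout (25 uM final).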
Starred values were filed as active, the others as inactive; ! = not confirmed by another sample; [ ] = remark or other dose. Calls follow the shape of the dose curve; as a rule, active = well fitted curve in the direction sought with a large enough effect; inconclusive = small, poorly fitted or top-dose-only effect, or another doubt; inactive = no such curve, though single readings can be large; an effect the other way counts as inactive or inconclusive. Potency is read from the fitted curve at half-maximal effect.

Results for O=[N+]([O-])c1ccc(C(=S)N2CCN(c3ccc(F)cc3)CC2)cc1 ?
ATXN viability: inactive; HepG2 viability: 1%; TGFb inhibitor: 8%; ALOX12 inh: 50µM*; ATXN2 expr inh: -32%

What do the screens show for `Cc1ccc(-c2csc3nc[nH]c(=S)c23)cc1C`?
ATXN viability: inactive; HepG2 viability: -32%; TGFb inhibitor: -29%; ALOX12 inh: 28µM*; ATXN2 expr inh: -38%

Results for CC(OC(=O)c1cc(=O)[nH]c2ccccc12)C(=O)N1CCCCCC1 (stereo not given) ?
ALOX12 inh: -7%

How did CC1=C(c2ccc(C)c(C)c2)S(=O)(=O)N=C1N1CCC(C(=O)NC2CCCC2)CC1 do in these assays?
ALOX12 inh: -5%

Results for Cc1cccc(NC(=S)NC2CCCCCC2)c1C ?
ATXN viability: inactive; HepG2 viability: -12%; TGFb inhibitor: -25%; ALOX12 inh: 50µM*; ATXN2 expr inh: -3%

How did CCOc1ccc(-c2nc(N)ncc2Oc2ccc(OC)cc2)c(O)c1 do in these assays?
ATXN viability: inactive; HepG2 viability: -7%; TGFb inhibitor: -16%; ALOX12 inh: 16µM*; ATXN2 expr inh: 8%

How did O=C(N/N=C/c1ccc(O)cc1O)c1ccc(NC(=O)C2CCCCC2)cc1 do in these assays?
ATXN viability: inconclusive; HepG2 viability: -100%; TGFb inhibitor: inconclusive; ALOX12 inh: -5%; ATXN2 expr inh: 5.6µM*

How did COc1ccc2ccc(O)c(CN(C)CC(=O)Nc3ccccc3C(F)(F)F)c2c1 do in these assays?
ATXN viability: inactive; HepG2 viability: -156%; TGFb inhibitor: inconclusive; ALOX12 inh: 7.1µM*; ATXN2 expr inh: 3%

What do the screens show for `Cc1nnc(NC(=O)c2nc(S(=O)(=O)Cc3ccccc3C)ncc2Cl)s1`?
ATXN viability: inconclusive; HepG2 viability: -104%; TGFb inhibitor: inconclusive; ALOX12 inh: -14%; ATXN2 expr inh: inconclusive

Results for Cn1nnnc1Sc1ncnc2scc(-c3cccc(C(F)(F)F)c3)c12 ?
ATXN viability: 16µM*; HepG2 viability: -112%; TGFb inhibitor: inconclusive; ALOX12 inh: 5%; ATXN2 expr inh: 14µM*

Results for COc1cccc(N2[C@@H](CC(C)=O)c3ccc(/C=C/C(C)=O)cc3S2(=O)=O)c1 ?
HepG2 viability: -37%; TGFb inhibitor: 16µM*; ALOX12 inh: -4%; ATXN2 expr inh: inconclusive

What do the screens show for `COc1cccc(-n2c(SCC(=O)Nc3cccc(Cl)c3)nc3c(oc4ccccc43)c2=O)c1`?
ATXN viability: inconclusive; HepG2 viability: 1%; TGFb inhibitor: inconclusive; ALOX12 inh: -23%; ATXN2 expr inh: 11%

How did C1CC(COCCc2noc(C3CNC3)n2)CCO1 do in these assays?
ALOX12 inh: 68%

Results for COc1cc(CN2CCC(C)(NC(C)=O)CC2)cc(Nc2ccccc2)c1 ?
ALOX12 inh: 13µM*

How did CCN(CC)C(=O)C1CCCN(c2ncnc3c2cnn3-c2ccc(Cl)cc2)C1 (stereo not given) do in these assays?
ATXN viability: inconclusive; HepG2 viability: -25%; TGFb inhibitor: -2%; ALOX12 inh: -2%; ATXN2 expr inh: 13µM*

How did NC(=S)N=Nc1c(O)[nH]c2ccccc12 do in these assays?
ATXN viability: inactive; HepG2 viability: 25%; TGFb inhibitor: -2%; ALOX12 inh: -26%; ATXN2 expr inh: -14%

How did Cc1cccc2sc(N(Cc3cccnc3)C(=O)CCS(=O)(=O)c3ccccc3)nc12 do in these assays?
HepG2 viability: 20µM*; TGFb inhibitor: 11µM*; ALOX12 inh: inconclusive

Results for O=C1C(=Cc2ccc(Cl)cc2)Cc2ccccc21 ?
ATXN viability: inactive; ALOX12 inh: -9%; ATXN2 expr inh: 2%

What do the screens show for `Cc1noc2ncnc(Sc3ccc(Cl)cc3)c12`?
ATXN viability: inconclusive; HepG2 viability: 14µM*; TGFb inhibitor: inconclusive; ALOX12 inh: 2%; ATXN2 expr inh: -20%

Results for CCOc1ccc(N(Cc2nc3nc(C)cc(C)n3n2)S(=O)(=O)c2ccc(C)cc2)cc1 ?
ALOX12 inh: -24%

What do the screens show for `Cc1ccccc1CN1Cc2nc(N3CCCC3)ccc2OCC1=O`?
ALOX12 inh: -6%[176 µM]

How did O=C(Nc1ccc(S(=O)(=O)N2CCOCC2)cc1)c1cc(Cl)ccc1NS(=O)(=O)c1ccc(Cl)s1 do in these assays?
ATXN viability: 16µM*!; ALOX12 inh: inconclusive; ATXN2 expr inh: -12%

What do the screens show for `CCc1cccc(NS(=O)(=O)c2ccc(-c3coc(C)n3)cc2)c1`?
ALOX12 inh: -35%

Results for CC(C)CNc1nc(-c2ccc(S(=O)(=O)N3CCCCCC3)cc2)cs1 ?
ALOX12 inh: -6%

How did Cc1[nH]c2ccccc2c1/C=C/c1nccc2ccccc12 do in these assays?
HepG2 viability: -52%; TGFb inhibitor: -17%

What do the screens show for `C=CCN1C(=O)/C(=C/c2ccc(-c3ccc(F)cc3)o2)SC1=S`?
ATXN viability: inactive; HepG2 viability: -8%; TGFb inhibitor: -12%; ALOX12 inh: 45µM*; ATXN2 expr inh: 6%

What do the screens show for `COc1ccc(CCNC(c2ccc(F)cc2)c2nnc(-c3ccccc3Cl)o2)cc1OC` (stereo not given)?
ATXN viability: inconclusive; HepG2 viability: -20%; TGFb inhibitor: 18µM*; ALOX12 inh: -6%; ATXN2 expr inh: -33%

Results for Cc1cccc(Cn2c(N3CCN(c4cccc(Cl)c4)CC3)nc3c2c(=O)n(C)c(=O)n3C)c1 ?
ALOX12 inh: -7%

Results for Cc1cccc(CSCCNC(=S)Nc2ccccc2)c1 ?
ATXN viability: inactive; HepG2 viability: -29%; TGFb inhibitor: -12%; ALOX12 inh: inconclusive; ATXN2 expr inh: 8%

What do the screens show for `Cc1cccc(NC(=O)c2cc(-c3ccc(C)o3)nc3ccccc23)c1`?
ALOX12 inh: 10µM*

Results for CCN(CC)/C(Sc1ccccc1)=C(/C(Cl)=C(Cl)Cl)[N+](=O)[O-] ?
ATXN viability: inactive; HepG2 viability: -2%; TGFb inhibitor: -1%; ALOX12 inh: 7.9µM*; ATXN2 expr inh: 4%

What do the screens show for `Cn1sc2ccccc2c1=O`?
HepG2 viability: -111%; TGFb inhibitor: inconclusive; ALOX12 inh: -35%; ATXN2 expr inh: 28µM*

What do the screens show for `Cc1cc(C)c(Cc2c(C)nc3c(C(=O)NCc4ccco4)cnn3c2C)c(C)c1`?
ATXN viability: 20µM*; HepG2 viability: -93%; TGFb inhibitor: -14%; ALOX12 inh: inconclusive; ATXN2 expr inh: 14µM*
